Data taken from PubChem BioAssay AID1851 (National Center for Advancing Translational Sciences (NCATS), 2009).
Among all 16,000 compounds or so, about 2,600 (16%) were called active. About 20% were inconclusive and are not listed. The call rests on the fitted dose curve; in most records, active means well fitted curve in the direction sought with a large enough effect; inconclusive means small, poorly fitted or top-dose-only effect, or effect the other way; inactive means no such curve, though single readings can be large or run the other way. The list is a sample of the results.

What follows are compounds tested against Cytochrome P450 2D6 (Homo sapiens) (UniProt P10635) (assay: Cytochrome panel assay with activity outcomes). Settings: recombinant CYP, pro-luciferin dealkylation, luminescence, p450-cyp2d6; series mostly up to 57.1 µM; activity, negative = inhibition: at the top concentration.
On the % scale 0 is the no-effect control and ±100 the full control effect.

Sequence of Cytochrome P450 2D6 (Homo sapiens) (P10635 whole entry, looked up): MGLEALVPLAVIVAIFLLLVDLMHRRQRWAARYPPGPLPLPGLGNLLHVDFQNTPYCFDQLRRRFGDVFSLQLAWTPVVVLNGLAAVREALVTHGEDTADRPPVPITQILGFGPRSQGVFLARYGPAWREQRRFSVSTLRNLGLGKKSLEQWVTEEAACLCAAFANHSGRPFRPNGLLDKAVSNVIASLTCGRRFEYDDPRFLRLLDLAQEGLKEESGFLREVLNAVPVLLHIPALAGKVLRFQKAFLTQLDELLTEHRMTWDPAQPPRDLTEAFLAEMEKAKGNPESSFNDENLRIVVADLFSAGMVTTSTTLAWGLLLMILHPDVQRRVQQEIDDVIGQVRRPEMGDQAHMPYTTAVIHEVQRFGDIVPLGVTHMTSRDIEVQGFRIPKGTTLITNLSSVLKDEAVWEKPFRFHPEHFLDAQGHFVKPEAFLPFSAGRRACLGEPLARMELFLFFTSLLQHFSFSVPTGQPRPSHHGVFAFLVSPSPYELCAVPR

activity, negative = inhibition, inactive:
O=C(NNC(=O)c1sc2ccccc2c1Cl)Nc1ccc(Cl)cc1 -18.8%
Cc1ccc(NC(=O)c2sccc2SCc2cccc(C(F)(F)F)c2)cc1 1.61%
COC(=O)N1CCC2(CC1)CN(c1ccc(-c3ccccc3)cc1)C2 -10.2%
Nc1ccc(C(=O)C[C@H](N)C(=O)O)cc1O -0.576% [at 11.4 µM]
O=C1[C@H]2[C@H]3[C@H](O)[C@H](O)C/C(=N/OC[C@@H](O)COCc4ccco4)[C@@H]3CC[C@@H]2C(=O)N1C1CCCCC1 7.51% [at 11.4 µM]
C[C@@]1(C(NC(=O)Cc2ccc(C(F)(F)F)cc2)c2ccc(-c3ccccc3)cc2)C[C@H]1C1CCCCC1 (stereo partly drawn) 10.9%
Cc1noc(C)c1C(=O)N1CCC[C@@]2(CCN(Cc3cc(C(F)(F)F)cc(C(F)(F)F)c3)C2)C1 18.8%
COc1cccc(Nc2ncc(C(=O)O)c3ccccc23)c1 -14.6%
O=C(CCn1c(=O)[nH]c2ccsc2c1=O)Nc1ccc(F)c(F)c1 15.9%
CCCCN(CC)S(=O)(=O)N1CCC(C(=O)NCCCN2CCOCC2)CC1 -4.19%
N#CC1(Nc2ccc(-c3ccc(NC4(C#N)CCCC4)cc3)cc2)CCCC1 8.6% [at 11.4 µM]
COc1ccc2c(OC)c3ccoc3nc2c1OC -20.6% [at 25.6 µM]
OCCNc1ncnc2nc[nH]c12 -4.05% [at 11.4 µM]
COc1cc2c(cc1C(F)(F)F)N(C(=O)Nc1cc(F)cc(-c3cccnc3)c1)CC2 -4.26%
CC(N)=O -3.9%
COC(=O)c1cc(C(=O)c2cccc(Cl)c2Cl)cn1C -19.6%
O=c1[nH]c(=S)c2[nH]c(=O)n(-c3ccccc3)c2[nH]1 7.71% [at 11.4 µM]
Cc1sc(NC(=O)c2ccco2)c(C(c2ccncc2)N2CCOCC2)c1C (stereo not drawn) -27%
COc1ccc(-n2c(=O)c(CCc3ccccc3)nc3cnc(N4CCN(C)CC4)nc32)cc1 -5.66%
Cc1cc2nc(-c3ccc(SCC(=O)N4CCc5ccccc54)nc3)[nH]c2cc1C -4.65%
COc1ccc(C2=C(C#N)C(=O)OC2)cc1 -1.14%
CO[C@@H]1COC(=O)[C@H]2CCCN2C(=O)[C@@H](C)COC(=O)[C@H](COCc2ccccc2)NC(=O)C/C=C\[C@H]1C 1.71% [at 11.4 µM]
Nc1c(C(=O)NCc2ccccc2)sc2nc3c(cc12)C(=O)CCC3 -3.99%
CCOC(=O)c1c(NC(=O)Cn2cc([N+](=O)[O-])cn2)sc2c1CCC2 -8.46%
COC(=O)[C@@H]1CC[C@H](C)[C@@H](c2ccc(C)cc2)N1C(=O)c1ccc(/C=N\O[C@@H]2O[C@H](COC(C)=O)[C@H](OC(C)=O)[C@H](OC(C)=O)[C@H]2OC(C)=O)cc1 -6.2% [at 11.4 µM]
O=C(O)/C=C/C(=O)Nc1ccc(F)cc1F 22.9%
CCN1CCN(c2nc(-c3ccccn3)nc3ccccc23)CC1 -25.3%
COc1ccc(/C=C(\C#N)C(N)=O)c(OC)c1 -4.62% [at 11.4 µM]
C[C@](N)(COP(=O)(O)O)C(=O)O 2.61%
COc1ccc(O)c(/C=N/NC(=O)c2ccc(OCc3cccc(Br)c3)cc2)c1 -5.88%
Cc1nn(C)c(Cl)c1NC(=O)OCc1ccc(Cl)cc1Cl -12.9%
Cc1ccc(S(=O)(=O)Nc2ccccc2C=O)cc1 -1.56% [at 11.4 µM]
CNC(=S)NNC(=O)c1sccc1OCc1ccc(C)cc1 -4.42%
CC1(C)CC(=O)C(C(c2cccc(O)c2O)C2C(=O)CC(C)(C)CC2=O)C(=O)C1 -12.6% [at 11.4 µM]
N[C@H](C(=O)O)c1ccc(C(=O)O)cc1 3.45%
CN(C)C(=O)c1ccc(-c2ccc3ncnc(N4CCC(C(=O)O)CC4)c3c2)cc1 2.88%
O=C(CCN1C(=O)C2C3C=CC(C3)C2C1=O)Nc1c(F)cccc1F (stereo not drawn) -4.03%
CC(=O)NC1(c2ccc(F)cc2)CCN(C(=O)Nc2ccc(F)cc2F)CC1 -3.83%

AC50, active:
CCOC(=O)CCN1C(=O)[C@H]2[C@H]3[C@H](O)[C@H](O)C/C(=N/O[C@@H]4O[C@@H](COC(C)=O)[C@@H](OC(C)=O)[C@@H](OC(C)=O)[C@H]4OC(C)=O)[C@H]3CC[C@@H]2C1=O 3.16 µM
Fc1ccccc1OCCCCCCN1CCCC1 14.1 µM
C=CCN1CCc2c(cc(O)c(O)c2Cl)[C@H](c2ccccc2)C1 25.1 µM
COc1ccc(C(=O)/C=C2/c3ccccc3CC(C)(C)N2C)cc1 0.282 µM
O=C(NC1CCCc2ccccc21)c1ccc(=O)[nH]c1 (stereo not drawn) 28.2 µM
OC(COCc1ccccc1)Cn1cnc2ccccc21 (stereo not drawn) 14.1 µM
S=C(NCCSCc1c(Cl)cccc1Cl)Nc1ccccc1 4.47 µM
CN(C)CCCn1c2c3ccccc3ccc2c2oc(=O)c3ccccc3c21 1.26 µM
COc1ccc(NC(=S)N(CCc2nc3cc(C)c(C)cc3[nH]2)Cc2cccnc2)cc1 11.2 µM

AC50, inactive:
c1ccc(-c2c3ccccc3nc3[nH]c4ccccc4c23)cc1
